Data reported in PubChem BioAssay AID1851 (National Center for Advancing Translational Sciences (NCATS), 2009).
Among all 16,000 compounds or so, about 4,000 (25%) were called active. About 26% were inconclusive and are not listed. Calls come from the whole dose curve; as a rule, active = well fitted curve in the direction sought with a large enough effect; inconclusive = small, poorly fitted or top-dose-only effect, or effect the other way; inactive = no such curve, though single readings can be large or run the other way. Only a sample is shown.

What follows are molecules tested against Cytochrome P450 2C9 (Homo sapiens) (UniProt P11712) (assay: Cytochrome panel assay with activity outcomes). Details: recombinant CYP, pro-luciferin dealkylation, luminescence, p450-cyp2c9; series mostly up to 57.1 µM; activity, negative = inhibition: at the top concentration.
Chain of Cytochrome P450 2C9 (Homo sapiens) (P11712 whole entry, looked up): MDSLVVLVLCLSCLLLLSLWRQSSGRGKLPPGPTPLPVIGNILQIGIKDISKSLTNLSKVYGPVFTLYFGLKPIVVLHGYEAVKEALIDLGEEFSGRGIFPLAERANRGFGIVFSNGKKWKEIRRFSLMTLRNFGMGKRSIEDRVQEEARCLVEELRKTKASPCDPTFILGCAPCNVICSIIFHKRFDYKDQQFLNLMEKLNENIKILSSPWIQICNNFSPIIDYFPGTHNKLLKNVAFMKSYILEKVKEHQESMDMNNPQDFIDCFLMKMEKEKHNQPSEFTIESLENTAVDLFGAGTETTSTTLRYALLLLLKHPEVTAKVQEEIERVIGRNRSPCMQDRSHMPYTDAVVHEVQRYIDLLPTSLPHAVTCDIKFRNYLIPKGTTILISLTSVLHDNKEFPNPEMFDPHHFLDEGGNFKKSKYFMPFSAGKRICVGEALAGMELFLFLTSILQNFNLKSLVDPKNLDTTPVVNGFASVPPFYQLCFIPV
% is set by controls: 0 for no effect and ±100 for the full control effect.

Compound	activity, negative = inhibition	AC50
Cc1noc(C)c1-c1ccc2ncnc(NCc3ccccc3)c2c1	-8.92% [at 2.29 µM] (inactive)	–
CCNC(=O)C/C(C)=N/NC(=O)C12CC3CC(CC(C3)C1)C2	0.134% (inactive)	–
COc1ccc(-c2nnn(CC(=O)NCCc3c[nH]c4ccccc34)n2)cc1OC	–	4.47 µM (active)
OC[C@@H]1O[C@H](O)[C@@H](Cl)[C@H](O)[C@@H]1O	13.7% (inactive)	–
CC(=O)N[C@H](Cc1ccc(O)cc1)C(=O)O	2.06% [at 11.4 µM] (inactive)	–
O=C(O)C[C@@H]1CCCc2ccccc2[C@H]1O	11.1% (inactive)	–
COCCCNC(=O)c1c(N)n(/N=C/c2ccccn2)c2nc3ccccc3nc12	–	5.62 µM (active)
CC(C)=C1C(=O)C(c2ccccc2)=C2CN3C(=O)N(CCc4ccccc4)C(=O)[C@]3(Cc3ccccc3)[C@H]21	–	10 µM (active)
Cc1cccc2cc(CN(Cc3ccccc3)C(=O)c3cccc(F)c3)c(Cl)nc12	–	2.24 µM (active)
O=c1c2ccc(Cl)cc2nc(-c2cccc(C(F)(F)F)c2)n1O	–	5.01 µM (active)
CC1CCOC2(O1)C(=O)N(CN1CCN(c3ccccc3F)CC1)c1ccccc12 (centres undefined)	24.7% (inactive)	–
COc1ccc(N2C(=O)CSC2c2cccc(F)c2)c(OC)c1 (centres undefined)	-4.17% (inactive)	–
Cc1noc(C)c1-c1nc(NC2CCNCC2)c2ccccc2n1	13% [at 2.29 µM] (inactive)	–
Cn1c(/C=N/NC(=O)c2ccccc2Br)nc2ccccc21	–	2 µM (active)
O=C(CNCCO)N1CCc2ccccc21	-2.25% (inactive)	–
Fc1ccc(-c2csc(N3CCC(c4ccccc4)C3)n2)cc1 (centres undefined)	–	17.8 µM (active)
Nc1nc2ncc(CNc3ccc(C(=O)N[C@@H](CCC(=O)O)C(=O)O)cc3)nc2c(=O)[nH]1	-2.91% [at 25.6 µM] (inactive)	–
O=C(c1ccccc1)c1cc(F)c(N2CCOCC2)cc1Cl	-25.9% (inactive)	–
Nc1ccc(S(=O)(=O)Nc2ccc(Cl)nn2)cc1	15.8% [at 25.6 µM] (inactive)	–
O=S(=O)(Nc1ccc(Cc2ccncc2)cc1)c1cccs1	–	0.02 µM (active)
C[C@@H](C[C@H](N)C(=O)O)C(=O)O	0.375% [at 11.4 µM] (inactive)	–
CCOCCCN1CC(C(=O)NCCc2ccc(C)cc2)CC1=O (centres undefined)	–	8.91 µM (active)
COc1cccc(-c2nc(NCc3ccccc3)c3ccccc3n2)c1	–	1.26 µM (active)
C[C@@]1(C(NC(=O)Cc2ccccc2)c2ccc(-c3ccccc3)cc2)C[C@H]1C1CCCCC1 (some centres undefined)	-6.75% (inactive)	–
COc1ccccc1N1CCN(CCCCNS(=O)(=O)c2cccc3c(N(C)C)cccc23)CC1	-10.7% (inactive)	–
CN(c1ccccc1)c1ccc(/C=c2\s/c(=C(/C#N)C(=O)C(C)(C)C)n(Cc3ccco3)c2=O)cc1	–	3.55 µM (active)
CCN(CC)S(=O)(=O)c1ccc(NC(=O)COC(=O)c2ccc(Br)o2)cc1	–	8.91 µM (active)
COc1cccc(Cn2c(=O)c(CCc3ccccc3)nc3cnc(OC)nc32)c1	–	6.31 µM (active)
O=C(CCN1C(=O)C2C3C=CC(C3)C2C1=O)Nc1ccc2ncccc2c1 (centres undefined)	-29.9% (inactive)	–
